We go through 40 targets from the supplement of paper PMC11001985.

A number with no mark means an inactive call.

UniProt P14866, sequence (P14866 whole entry): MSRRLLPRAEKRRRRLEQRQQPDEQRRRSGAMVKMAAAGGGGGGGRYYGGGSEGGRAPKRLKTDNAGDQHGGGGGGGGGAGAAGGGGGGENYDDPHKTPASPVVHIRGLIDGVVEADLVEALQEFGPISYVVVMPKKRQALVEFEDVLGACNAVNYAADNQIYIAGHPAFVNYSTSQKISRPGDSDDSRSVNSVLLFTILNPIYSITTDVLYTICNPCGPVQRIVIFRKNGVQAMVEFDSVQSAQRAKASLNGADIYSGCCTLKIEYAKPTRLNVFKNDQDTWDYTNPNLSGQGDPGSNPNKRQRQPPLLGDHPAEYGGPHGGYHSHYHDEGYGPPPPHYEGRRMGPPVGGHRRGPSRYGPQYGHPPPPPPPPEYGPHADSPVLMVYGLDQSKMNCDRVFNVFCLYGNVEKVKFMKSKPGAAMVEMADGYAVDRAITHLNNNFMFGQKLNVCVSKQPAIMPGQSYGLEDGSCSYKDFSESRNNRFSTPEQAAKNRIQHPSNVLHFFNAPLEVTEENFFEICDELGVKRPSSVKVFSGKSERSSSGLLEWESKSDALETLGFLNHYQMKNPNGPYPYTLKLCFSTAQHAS
UniProt Q9BZM4, sequence (Q9BZM4 whole entry): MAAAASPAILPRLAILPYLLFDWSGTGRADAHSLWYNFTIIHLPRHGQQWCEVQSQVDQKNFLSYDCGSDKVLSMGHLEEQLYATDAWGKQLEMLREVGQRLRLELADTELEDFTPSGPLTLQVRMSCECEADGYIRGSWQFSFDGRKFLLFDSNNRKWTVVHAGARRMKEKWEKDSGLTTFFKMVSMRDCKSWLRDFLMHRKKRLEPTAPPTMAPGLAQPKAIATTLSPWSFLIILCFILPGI
UniProt Q9BY67, sequence (Q9BY67 whole entry): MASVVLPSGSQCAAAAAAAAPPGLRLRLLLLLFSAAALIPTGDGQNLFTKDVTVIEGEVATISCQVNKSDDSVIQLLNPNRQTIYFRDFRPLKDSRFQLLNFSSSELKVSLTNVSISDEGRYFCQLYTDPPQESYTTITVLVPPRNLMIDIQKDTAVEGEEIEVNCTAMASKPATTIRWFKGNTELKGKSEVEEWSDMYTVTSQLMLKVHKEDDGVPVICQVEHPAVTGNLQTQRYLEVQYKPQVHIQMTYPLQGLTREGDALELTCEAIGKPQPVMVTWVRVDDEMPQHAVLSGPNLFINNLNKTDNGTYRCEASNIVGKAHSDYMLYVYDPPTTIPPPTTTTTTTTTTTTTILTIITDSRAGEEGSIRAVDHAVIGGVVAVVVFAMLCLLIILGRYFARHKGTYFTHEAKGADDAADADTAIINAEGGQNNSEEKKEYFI
UniProt P02787, sequence (P02787 whole entry): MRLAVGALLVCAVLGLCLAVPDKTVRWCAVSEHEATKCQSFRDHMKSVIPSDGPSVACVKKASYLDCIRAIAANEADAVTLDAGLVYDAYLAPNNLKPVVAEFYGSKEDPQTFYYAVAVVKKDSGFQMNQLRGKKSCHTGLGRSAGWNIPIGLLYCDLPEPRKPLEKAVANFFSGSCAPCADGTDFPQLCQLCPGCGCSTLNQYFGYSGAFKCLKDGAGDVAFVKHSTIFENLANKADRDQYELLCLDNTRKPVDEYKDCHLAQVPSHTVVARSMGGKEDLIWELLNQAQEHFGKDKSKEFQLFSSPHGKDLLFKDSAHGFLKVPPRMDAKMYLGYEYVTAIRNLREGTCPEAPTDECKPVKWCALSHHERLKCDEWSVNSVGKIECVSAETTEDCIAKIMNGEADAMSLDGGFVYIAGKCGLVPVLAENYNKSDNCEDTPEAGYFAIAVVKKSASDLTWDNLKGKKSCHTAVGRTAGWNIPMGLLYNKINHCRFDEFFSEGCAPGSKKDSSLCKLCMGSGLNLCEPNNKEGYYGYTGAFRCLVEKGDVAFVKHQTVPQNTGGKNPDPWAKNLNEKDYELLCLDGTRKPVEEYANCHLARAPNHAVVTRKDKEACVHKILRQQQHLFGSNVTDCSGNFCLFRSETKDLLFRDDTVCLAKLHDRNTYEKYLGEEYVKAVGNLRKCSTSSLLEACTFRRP
UniProt Q9H5V8, sequence (Q9H5V8 whole entry): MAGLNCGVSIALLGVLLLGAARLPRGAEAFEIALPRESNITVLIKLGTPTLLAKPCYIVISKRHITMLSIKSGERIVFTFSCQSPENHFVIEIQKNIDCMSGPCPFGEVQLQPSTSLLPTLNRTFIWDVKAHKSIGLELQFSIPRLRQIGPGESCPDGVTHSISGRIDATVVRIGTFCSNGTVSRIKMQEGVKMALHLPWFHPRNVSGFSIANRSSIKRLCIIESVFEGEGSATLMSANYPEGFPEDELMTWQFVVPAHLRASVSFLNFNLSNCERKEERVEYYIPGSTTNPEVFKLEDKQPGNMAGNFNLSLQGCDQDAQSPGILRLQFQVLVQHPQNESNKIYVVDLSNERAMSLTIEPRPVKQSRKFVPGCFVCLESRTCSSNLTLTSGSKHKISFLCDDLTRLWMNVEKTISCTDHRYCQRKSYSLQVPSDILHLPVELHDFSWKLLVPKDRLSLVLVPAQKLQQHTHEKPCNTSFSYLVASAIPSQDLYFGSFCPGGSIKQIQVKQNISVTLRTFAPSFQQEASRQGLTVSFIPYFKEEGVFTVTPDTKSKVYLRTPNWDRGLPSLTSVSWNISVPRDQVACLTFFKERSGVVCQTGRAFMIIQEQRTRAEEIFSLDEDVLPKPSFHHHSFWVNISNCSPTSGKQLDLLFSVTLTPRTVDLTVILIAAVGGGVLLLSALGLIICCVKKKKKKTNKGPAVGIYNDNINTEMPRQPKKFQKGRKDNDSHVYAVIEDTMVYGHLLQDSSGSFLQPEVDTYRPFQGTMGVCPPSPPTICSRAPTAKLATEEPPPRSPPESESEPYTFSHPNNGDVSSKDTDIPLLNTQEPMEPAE
UniProt P61604, sequence (P61604 whole entry): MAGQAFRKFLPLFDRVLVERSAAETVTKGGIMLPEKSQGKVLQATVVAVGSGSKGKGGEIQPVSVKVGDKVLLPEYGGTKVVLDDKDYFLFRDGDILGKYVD
UniProt P49368, sequence (P49368 whole entry): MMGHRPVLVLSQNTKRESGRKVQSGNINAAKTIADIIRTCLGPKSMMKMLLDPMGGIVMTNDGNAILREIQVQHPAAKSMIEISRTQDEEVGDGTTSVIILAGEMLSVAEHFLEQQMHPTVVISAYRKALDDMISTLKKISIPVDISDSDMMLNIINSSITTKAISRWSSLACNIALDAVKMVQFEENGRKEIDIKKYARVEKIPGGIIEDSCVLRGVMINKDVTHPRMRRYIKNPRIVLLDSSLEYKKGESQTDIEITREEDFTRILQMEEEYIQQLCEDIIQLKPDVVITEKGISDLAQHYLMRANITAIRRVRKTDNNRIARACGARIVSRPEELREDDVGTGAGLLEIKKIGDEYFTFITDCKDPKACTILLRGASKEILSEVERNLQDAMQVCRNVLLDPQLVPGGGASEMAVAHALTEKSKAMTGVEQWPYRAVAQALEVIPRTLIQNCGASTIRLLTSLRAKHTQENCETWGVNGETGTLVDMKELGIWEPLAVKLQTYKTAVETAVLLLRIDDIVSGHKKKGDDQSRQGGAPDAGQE
UniProt P00533, sequence (P00533 whole entry): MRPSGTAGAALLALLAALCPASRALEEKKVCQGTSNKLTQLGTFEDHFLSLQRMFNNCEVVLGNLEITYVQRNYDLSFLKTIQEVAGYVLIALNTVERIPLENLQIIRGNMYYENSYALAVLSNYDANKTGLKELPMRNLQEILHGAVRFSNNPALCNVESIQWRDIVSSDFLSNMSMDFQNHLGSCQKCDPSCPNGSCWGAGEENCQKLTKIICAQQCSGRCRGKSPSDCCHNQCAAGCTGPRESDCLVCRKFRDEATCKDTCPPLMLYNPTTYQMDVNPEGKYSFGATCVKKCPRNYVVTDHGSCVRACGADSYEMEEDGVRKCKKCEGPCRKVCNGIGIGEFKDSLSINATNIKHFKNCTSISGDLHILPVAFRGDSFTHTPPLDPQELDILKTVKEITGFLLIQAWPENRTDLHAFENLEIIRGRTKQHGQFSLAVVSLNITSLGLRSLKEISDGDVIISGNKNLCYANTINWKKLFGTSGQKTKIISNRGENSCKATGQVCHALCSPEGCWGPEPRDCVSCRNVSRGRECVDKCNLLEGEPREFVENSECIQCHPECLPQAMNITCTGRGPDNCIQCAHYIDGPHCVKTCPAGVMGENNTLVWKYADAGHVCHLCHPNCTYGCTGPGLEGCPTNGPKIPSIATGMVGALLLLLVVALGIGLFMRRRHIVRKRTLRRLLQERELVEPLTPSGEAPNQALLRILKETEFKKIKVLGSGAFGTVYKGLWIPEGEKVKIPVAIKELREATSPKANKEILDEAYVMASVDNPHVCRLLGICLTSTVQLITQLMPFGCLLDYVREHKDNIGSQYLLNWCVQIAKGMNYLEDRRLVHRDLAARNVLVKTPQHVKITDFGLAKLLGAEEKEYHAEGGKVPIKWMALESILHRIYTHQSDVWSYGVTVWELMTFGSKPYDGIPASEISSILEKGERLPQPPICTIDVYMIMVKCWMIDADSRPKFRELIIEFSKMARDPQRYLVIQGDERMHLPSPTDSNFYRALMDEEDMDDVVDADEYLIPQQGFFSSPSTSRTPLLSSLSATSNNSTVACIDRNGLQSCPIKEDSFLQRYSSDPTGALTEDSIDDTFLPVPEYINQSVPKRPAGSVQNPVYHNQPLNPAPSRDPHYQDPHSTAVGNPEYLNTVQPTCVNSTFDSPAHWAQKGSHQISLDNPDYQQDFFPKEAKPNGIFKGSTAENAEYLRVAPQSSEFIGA
UniProt O00560, sequence (O00560 whole entry): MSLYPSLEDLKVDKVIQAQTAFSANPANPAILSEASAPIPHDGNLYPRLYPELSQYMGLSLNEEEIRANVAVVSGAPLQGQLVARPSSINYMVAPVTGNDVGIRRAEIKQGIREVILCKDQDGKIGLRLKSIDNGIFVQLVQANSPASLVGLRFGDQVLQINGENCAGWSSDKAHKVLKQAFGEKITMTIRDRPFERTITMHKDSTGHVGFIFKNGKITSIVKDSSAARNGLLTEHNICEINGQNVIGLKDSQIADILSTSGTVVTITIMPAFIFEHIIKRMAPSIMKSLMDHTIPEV

Compound in the assay: C#CCNC(=O)CCSSCCC(=O)NCCc1ccc(C=O)c(C=O)c1
Nature of the assay: lysine labeling ratio R10:1 (500 µM / 50 µM probe), SILAC-ABPP in living cells; higher = lower intrinsic lysine reactivity toward the probe, active = 2 or less. To be noted: HeLa; probe concentrations 500 vs 50 µM. Put shortly: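 With forward and reverse label swaps, light and heavy SILAC HeLa cells, alive and in PBS at room temperature, were exposed to either 500 µM or 50 µM of an alkyne-tagged lysine probe bearing a disulfide link. After mixing, lysates were clicked to biotin-azide, cut with trypsin, pulled down on neutravidin, freed with DTT, alkylated and analysed on a TIMS-TOF Pro by LC-MS/MS. The per-lysine value R is the median over forward and reverse replicates of the filtered median high-probe/low-probe MS1 peptide ratio. It is capped at 20.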
TF (lysine site: K134) (UniProt P02787): the “lysine labeling ratio R10:1” value was 2.36.
For the target UniProt P05787 (lysine site: K130), the “lysine labeling ratio R10:1” value was 9.55.
Under “SQSTM1 (lysine site: K13) (UniProt Q13501)” stands 7.96; under “GPC1 (lysine site: K338) (UniProt P35052)”, 7.36.
As to “EGFR (lysine site: K293) (UniProt P00533)”, the “lysine labeling ratio R10:1” value is 3.59.
Under “MSN (lysine site: K165) (UniProt P26038)” stands 3.56; under “SEMA3C (lysine site: K416) (UniProt Q99985)”, 2.36; under UniProt P48047 (lysine site: K84), 4.75.
Next, UniProt P09758 (lysine site: K84): 5.29; “ITGA6 (lysine site: K594) (UniProt P23229)”: 6.44; “HNRNPL (lysine site: K302) (UniProt P14866)”: 1.66 (active).
Consider “RPL5 (lysine site: K188) (UniProt P46777)”, for which the “lysine labeling ratio R10:1” value was 4.22.
Under “PA2G4 (lysine site: K238) (UniProt Q9UQ80)” stands 1.53 (active).
Next, “CDCP1 (lysine site: K454) (UniProt Q9H5V8)”: 1.89 (active); “L1CAM (lysine site: K222) (UniProt P32004)”: 9.33; UniProt P21589 (lysine site: K536): 1.24 (active).
Under “MYH9 (lysine site: K1845) (UniProt P35579)” stands 1.57 (active).
On to “PTPRJ (lysine site: K876) (UniProt Q12913)”, for which the “lysine labeling ratio R10:1” value is 3.12.
Next, “PTPRS (lysine site: K1001) (UniProt Q13332)”: 4.13; “ANXA2 (lysine site: K49) (UniProt P07355)”: 3.95.
Under “FN1 (lysine site: K116) (UniProt P02751)” stands 5.35; under “HNRNPL (lysine site: K493) (UniProt P14866)”, 1.94 (active); under “ROBO1 (lysine site: K237) (UniProt Q9Y6N7)”, 3.22.
As for “BTN2A1 (lysine site: K101) (UniProt Q7KYR7)”, the “lysine labeling ratio R10:1” value was 2.46.
Under “CACNA2D1 (lysine site: K586) (UniProt P54289)” stands 2.9; under UniProt Q9BZM4 (lysine site: K192), 1.43 (active); under “SDCBP (lysine site: K124) (UniProt O00560)”, 1.6 (active).
With “DSG2 (lysine site: K451) (UniProt Q14126)”, the “lysine labeling ratio R10:1” value was 0.823 (active).
Regarding “RPL28 (lysine site: K19) (UniProt P46779)”, the “lysine labeling ratio R10:1” value is 0.79 (active).
For “RDX (lysine site: K556) (UniProt P35241)”, the “lysine labeling ratio R10:1” value was 1.52 (active).
Next, “COL5A1 (lysine site: K1708) (UniProt P20908)”: 1.7 (active).
On to UniProt P46781 (lysine site: K155), for which the “lysine labeling ratio R10:1” value was 2.28.
With “CADM1 (lysine site: K93) (UniProt Q9BY67)”, the “lysine labeling ratio R10:1” value is 4.95.
As for “DYNC1H1 (lysine site: K371) (UniProt Q14204)”, the “lysine labeling ratio R10:1” value was 1.14 (active).
Under UniProt Q14574 (lysine site: K662) stands 1.83 (active); under “CD46 (lysine site: K227) (UniProt P15529)”, 6.48.
Under “HSPE1 (lysine site: K8) (UniProt P61604)” stands 4.22; under “CCT3 (lysine site: K222) (UniProt P49368)”, 2.19; under “AHNAK (lysine site: K563) (UniProt Q09666)”, 2.5.
As for “XRCC5 (lysine site: K648) (UniProt P13010)”, the “lysine labeling ratio R10:1” value is 1.9 (active).
